GALR2 agonist: agonists of human galanin receptor 2 (GALR2); O43603; GALR2-expressing cells, agonist activation read-out; activation, % (no concentration beside the values); hit rate 0.48% among 140,000; AID 803; in the data active = activation above about 5%, passing the limit was not always enough
Target sequence (O43603 whole entry, looked up): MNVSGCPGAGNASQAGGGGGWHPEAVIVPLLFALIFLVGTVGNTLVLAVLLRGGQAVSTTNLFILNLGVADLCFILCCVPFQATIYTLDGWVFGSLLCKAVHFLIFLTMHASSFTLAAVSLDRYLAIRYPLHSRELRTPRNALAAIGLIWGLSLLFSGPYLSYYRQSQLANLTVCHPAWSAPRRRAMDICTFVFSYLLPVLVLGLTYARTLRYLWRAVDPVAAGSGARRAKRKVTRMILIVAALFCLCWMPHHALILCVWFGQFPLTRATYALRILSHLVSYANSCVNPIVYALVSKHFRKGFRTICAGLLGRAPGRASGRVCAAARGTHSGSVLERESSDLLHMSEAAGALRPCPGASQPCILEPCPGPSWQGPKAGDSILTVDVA
PLAP act: activators of human placental alkaline phosphatase; P05187; purified PLAP enzyme, luminescent substrate read-out; hits give high values; activation fold at 20 µM; hit rate 1.2% among 96,000; AID 696; in the data active = activation fold above about 2
GALR2 antag: blocks the human galanin receptor 2; O43603; GALR2-expressing cells, antagonist mode; inhibition, % at 4 µM; hit rate 0.39% among 140,000;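 note: cells stimulated with galanin 1-16 at roughly its EC80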
S1P2 ag: activates the human S1P2 receptor; S1P2-expressing cell line, agonist reporter read-out; hit rate 0.46% among 97,000; O95136; activation, % at 4.5 µM; in the data active = activation above about 16%
Target sequence (O95136 whole entry, looked up): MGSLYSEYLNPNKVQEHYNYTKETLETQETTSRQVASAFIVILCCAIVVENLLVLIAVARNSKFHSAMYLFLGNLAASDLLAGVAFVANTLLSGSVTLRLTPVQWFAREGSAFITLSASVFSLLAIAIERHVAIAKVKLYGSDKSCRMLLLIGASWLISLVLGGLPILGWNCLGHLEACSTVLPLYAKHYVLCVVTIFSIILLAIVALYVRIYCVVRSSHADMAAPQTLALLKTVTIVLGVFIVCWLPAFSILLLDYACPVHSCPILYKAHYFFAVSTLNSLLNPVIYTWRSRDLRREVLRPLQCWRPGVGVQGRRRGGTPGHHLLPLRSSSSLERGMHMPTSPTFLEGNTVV
S1P2 blocker: antagonists of human S1P2 receptor | O95136 | hit rate 0.21% among 97,000 | cell-based S1P2 antagonist assay, inhibition at 5 uM | AID 736 | inhibition, % at 5 µM; in the data active = inhibition above about 45%;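 note: CRE beta-lactamase reporter cells expressing human S1P2 stimulated with S1P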
GALR2 blk conf: GALR2 (human) antagonism confirmed | shares compounds with GALR2 antag | GALR2-expressing cells, antagonist mode, inhibition | inhibition, % at 4 µM | hit rate 60% among 480 | AID 866;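 note: cells stimulated with galanin at about its EC80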
BLA inhib ctr: beta-lactamase inhibition, GALR2 counterscreen; shares compounds with GALR2 antag; CHO NFAT-BLA reporter, beta-lactamase FRET, thapsigargin-stimulated; inhibition, % at 4.2 µM; hit rate 36% among 480; AID 867;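 active = inhibition above the mean inhibition across tested compounds plus 3 SD, cut at about 27% in these data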
Large screens that a line does not name were inactive (follow-up assays come after a bar, where shown). In the library only some 2% were active in any assay of this set; here they are far more common. Cut-off read from the data, not from the text of the source, unless noted: active = inhibition above about 27%; inactive = the rest.

O=C1C(Nc2ccccc2)=C/C(=N/S(=O)(=O)c2cccs2)c2ccccc21	GALR2 agonist 5.5, GALR2 antag 88 (no result: PLAP act, S1P2 ag, S1P2 blocker) | GALR2 blk conf 67 | BLA inhib ctr 71
CC1=C(C)CS(=O)N(c2ccc(S(N)(=O)=O)cc2)C1 (configuration not stated)	GALR2 antag 30 | GALR2 blk conf 28 | BLA inhib ctr inactive
Cc1nn(C)c(C)c1N1C(=O)c2cccc3c(Br)ccc(c23)C1=O	GALR2 antag 29 (no result: PLAP act) | GALR2 blk conf 30 | BLA inhib ctr inactive
CCOc1ccc(C(CC(=O)O)NC(=O)C23CC4CC(CC(C4)C2)C3)cc1 (configuration not stated)	none (no result: PLAP act, S1P2 ag, S1P2 blocker)
Cc1cc(Nc2ccccc2)nc(NCc2ccccc2)n1	GALR2 antag 42 (no result: PLAP act, S1P2 ag, S1P2 blocker) | GALR2 blk conf 50 | BLA inhib ctr 31
CC(C)OCCCNc1ncnc2c1[nH]c1ccccc12	GALR2 antag 39 | GALR2 blk conf 37 | BLA inhib ctr inactive
Cc1[nH]c2ccccc2c1Cc1nnc(SCc2ccccc2)o1	none
COc1cc(CNCCc2ccc(S(N)(=O)=O)cc2)ccc1OCc1ccc(Cl)cc1	none
Cn1c(N)c(C(=O)CCl)c(=O)n(C)c1=O	none
Nc1nnnn1/N=C/c1cccc(OCc2ccccc2Cl)c1	none (no result: PLAP act)
N#Cc1c(-c2ccccc2F)cc(C2CC2)nc1SCC(=O)c1cccs1	GALR2 antag 28 (no result: PLAP act, S1P2 ag, S1P2 blocker) | GALR2 blk conf 32 | BLA inhib ctr 32
COc1cc(Nc2cc(C)nc3ncnn23)cc(OC)c1	GALR2 antag 30 (no result: S1P2 ag, S1P2 blocker) | GALR2 blk conf inactive | BLA inhib ctr inactive
CCOC(=O)C1=C(O)/C(=C/c2ccc(OCC(=O)O)c(OCC)c2)SC1=Nc1ccc(OC)cc1	none (no result: PLAP act, S1P2 ag, S1P2 blocker)
CCOc1ccccc1NC(=S)NNS(=O)(=O)c1c(C)cc(C)cc1C	none (no result: PLAP act, S1P2 ag, S1P2 blocker)
Cc1oc(-c2ccccc2F)nc1CN1CCC(C(=O)NCc2ccco2)CC1	none
Cc1nn(C)c(C)c1N1C(=O)c2cccc3c(N)ccc(c23)C1=O	GALR2 antag 32 (no result: PLAP act, S1P2 ag, S1P2 blocker) | GALR2 blk conf inactive | BLA inhib ctr inactive
O=C1c2cccc3c([N+](=O)[O-])ccc(c23)C(=O)N1c1ccccn1	GALR2 antag 34, S1P2 blocker 67 | GALR2 blk conf 49 | BLA inhib ctr 44
CCCCn1nnnc1SCC(=O)NCc1ccco1	none
Cc1nn(CC(=O)Nc2ccc(Cl)c(S(=O)(=O)N(C)C)c2)c(C)c1[N+](=O)[O-]	none (no result: PLAP act, S1P2 ag, S1P2 blocker)
N#CC(C#N)=C1C=CC=CN1/C(=C\c1ccco1)C(=O)c1ccc(-c2ccccc2)cc1	GALR2 antag 28 (no result: PLAP act, S1P2 ag, S1P2 blocker) | GALR2 blk conf 41 | BLA inhib ctr 33
Cc1ccccc1-c1nc(CN2CCC(C(=O)NC3CCN(Cc4ccccc4)CC3)CC2)c(C)o1	none (no result: PLAP act)
O=C(Nc1ccccc1-c1ccccc1)C(c1ccccc1)c1ccccc1	none (no result: PLAP act, S1P2 ag, S1P2 blocker)
CN(C)c1ccc(C2CC(c3ccccc3)=Nc3nc(-c4ccccc4)cn32)cc1 (configuration not stated)	none (no result: PLAP act, S1P2 ag, S1P2 blocker)
COC(=O)c1sc(NC(=O)/C=C/c2ccc(C)o2)nc1C	none (no result: PLAP act, S1P2 ag, S1P2 blocker)
C/C(=N\NC(=O)CC1N=C(Cc2ccccc2)NNC1=O)c1ccc(Cl)cc1Cl (configuration not stated)	none
OCCCc1nc2n(n1)C(c1ccccc1Cl)C=C(c1cccs1)N2 (configuration not stated)	GALR2 antag 28 | GALR2 blk conf inactive | BLA inhib ctr inactive
c1ccc2c(c1)CCN(c1ncnc3nc[nH]c13)C2	none (no result: S1P2 ag, S1P2 blocker)
O=C(NC1CCCc2ccccc21)C(Cc1ccccc1)NS(=O)(=O)c1cccs1 (configuration not stated)	none (no result: PLAP act, S1P2 ag, S1P2 blocker)
CCCC(c1nnnn1Cc1ccco1)N1CCN(C2CCCC2)CC1 (configuration not stated)	GALR2 antag 69 (no result: S1P2 ag, S1P2 blocker) | GALR2 blk conf inactive | BLA inhib ctr 27
N#CC(C#N)=C1C=CC=CN1/C(=C\c1ccco1)C(=O)c1ccc(Cl)cc1	GALR2 antag 68 (no result: PLAP act, S1P2 ag, S1P2 blocker) | GALR2 blk conf 60 | BLA inhib ctr 71
Cc1ccn2c(Nc3ccc4c(c3)OCO4)c(-c3ccccn3)nc2c1	GALR2 antag 30 (no result: PLAP act, S1P2 ag, S1P2 blocker) | GALR2 blk conf inactive | BLA inhib ctr inactive
CC(=O)c1ccc(-n2nnnc2SCC(=O)Nc2cccc(NC(=O)c3ccco3)c2)cc1	none
CCOC(=O)c1cc(-c2ccc(Cl)cc2)nc2c1c(C)nn2CCC#N	none
N#Cc1cc2c(nc1SCc1nc3ccccc3[nH]1)CCC2	PLAP act 2.1, GALR2 antag 28 | GALR2 blk conf 30 | BLA inhib ctr inactive
NC(=O)C1CCN(C2=C(Cl)C(=O)c3ccccc3C2=O)CC1	GALR2 antag 34 | GALR2 blk conf 50 | BLA inhib ctr 37
C1=C(CCNc2ncnc3c2[nH]c2ccccc23)CCCC1	GALR2 antag 48 (no result: PLAP act, S1P2 ag, S1P2 blocker) | GALR2 blk conf 61 | BLA inhib ctr inactive
COc1ccc(O)c(/C=N/NC(=S)Nc2cccc(S(=O)(=O)N(C)C)c2)c1	GALR2 antag 35 (no result: PLAP act, S1P2 ag, S1P2 blocker) | GALR2 blk conf inactive | BLA inhib ctr inactive
Cn1c2c(c(=O)n(C)c1=O)C(C(F)(F)F)(C(F)(F)F)N=C(c1ccc(Cl)cc1)N2	GALR2 antag 68, S1P2 blocker 86 | GALR2 blk conf 72 | BLA inhib ctr 58
Cc1cc2c(cc1C)/C(=C\C(N)=O)NC(C)(C)C2	none (no result: S1P2 ag, S1P2 blocker)
O=C(OCn1ncc(Cl)c(Cl)c1=O)c1cccc(C(F)(F)F)c1	GALR2 antag 46 | GALR2 blk conf 66 | BLA inhib ctr 43
CCOC(=O)c1ccc(NS(=O)(=O)c2cc(-c3nnnn3CC)ccc2OC)cc1	none (no result: PLAP act)
COc1ccc(CCNc2ncnc3c2oc2ccccc23)cc1OC	GALR2 antag 27, S1P2 blocker 67 | GALR2 blk conf 38 | BLA inhib ctr inactive
CCc1nc(NCCC(C)C)c(C#N)c2c1CCCC2	none
CCOC(=O)C1=C(O)c2ccccc2C(=O)/C1=C\c1ccc(C)cc1	GALR2 antag 30 (no result: PLAP act, S1P2 ag, S1P2 blocker) | GALR2 blk conf inactive | BLA inhib ctr inactive
CCOC(=O)C1=C(C)NC2=C(C(=O)CCC2)C1c1cccs1 (configuration not stated)	none
CCc1ccccc1NC(=S)N1CCN(c2ccccn2)CC1	GALR2 antag 28 (no result: PLAP act, S1P2 ag, S1P2 blocker) | GALR2 blk conf inactive | BLA inhib ctr inactive
CCCCN1C(=O)c2ccc(C(=O)NCCN3C(=O)S/C(=C\c4cccnc4)C3=O)cc2C1=O	none (no result: PLAP act, S1P2 ag, S1P2 blocker)
CC(/C=C/c1ccc(O)cc1)=N/O	none (no result: PLAP act)
Cc1cc(C)cc(OCc2nnc(SCC(=O)OC(C)C)o2)c1	none
Oc1ccc(Nc2nc3ccccc3nc2Nc2ccc(O)cc2)cc1	GALR2 antag 32 | GALR2 blk conf 34 | BLA inhib ctr 33
Cc1ccc(-n2c(-c3ccc(Br)cc3)c[n+]3c2CCc2ccc4cccnc4c2-3)cc1	GALR2 antag 59, S1P2 blocker 88 | GALR2 blk conf 31 | BLA inhib ctr 61
CCCCOc1ccc(Br)cc1CSC(=N)N	GALR2 antag 36 (no result: PLAP act, S1P2 ag, S1P2 blocker) | GALR2 blk conf 37 | BLA inhib ctr 66
Cc1ccc(CSCC(=O)N/N=C/c2sccc2C)cc1	none
CC(=O)c1c(C)[nH]c(C(=O)OCC(=O)Nc2ccc(C)cc2[N+](=O)[O-])c1C	GALR2 antag 40 (no result: PLAP act, S1P2 ag, S1P2 blocker) | GALR2 blk conf 49 | BLA inhib ctr inactive
O=C1c2cccc3c([N+](=O)[O-])ccc(c23)C(=O)N1c1nccs1	GALR2 antag 50, S1P2 blocker 51 | GALR2 blk conf 55 | BLA inhib ctr 35
O=C(Nc1ccccc1)c1ccc(N2CCN(c3ccccc3)CC2)c(S(=O)(=O)N2CCOCC2)c1	none

High-throughput results (PubChem BioAssay)
